Experimental data reported in the supplement of paper PMC3334620.
In all, about 33,000 sequences were measured (“E-score (-0.5 to 0.5)”: median about -0.013, highest 2% from about 0.3 on). Only a selection was taken, and the highest values are over-represented in it overall.

target: T1, Msn1 (UniProt P22148); assay: PBM E-score (8-mer binding enrichment) (E-score (-0.5 to 0.5)); higher = stronger / more preferred TF binding; details: protein concentration: 200 nM; construct: GST-full length
T1 sequence: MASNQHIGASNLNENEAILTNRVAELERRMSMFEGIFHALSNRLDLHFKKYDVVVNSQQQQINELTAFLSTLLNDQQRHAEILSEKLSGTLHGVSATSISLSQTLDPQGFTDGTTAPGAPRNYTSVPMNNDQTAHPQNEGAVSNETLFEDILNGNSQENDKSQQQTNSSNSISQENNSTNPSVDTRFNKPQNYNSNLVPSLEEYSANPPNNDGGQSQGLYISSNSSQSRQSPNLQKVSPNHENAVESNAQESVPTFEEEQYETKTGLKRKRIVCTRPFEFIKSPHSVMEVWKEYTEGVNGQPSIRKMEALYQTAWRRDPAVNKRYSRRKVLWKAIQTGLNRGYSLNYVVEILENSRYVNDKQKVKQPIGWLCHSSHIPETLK
How it was run: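 Bound GST-tagged yeast transcription factors, applied at about 100-200 nM to double-stranded universal all-10-mer Agilent arrays, were detected with fluorescent anti-GST. Scans were normalised with masliner. A modified Wilcoxon-Mann-Whitney statistic, the E-score, was assigned to each ungapped eight-base word pooled with its reverse complement by the Universal PBM Analysis Suite.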

Sequence	PBM E-score
CTGTCCTA	0.346
AACATAAA	0.0678
ATGTCTGA	0.425
AGGAAACT	0.025
CAATAGCA	-0.168
GCACGACA	-0.045
GCCCTTTA	-0.318
TCTGACAA	0.198
ATGGTGGG	-0.316
AATTGGAC	0.342
CGGACACC	0.112
CCGCTCAC	-0.22
GATTTGCA	0.0983
ACATTAAC	0.254
AAGGTCCA	-0.0265
AAACAAAC	0.192
GCATGTCA	0.261
AACCATGT	0.0974
AGTCCAAA	0.214
ATCCTAAC	0.0664
CACTAGCA	-0.0794
AAGACATG	0.337
AAGCCAGA	0.00654
CCTATCTA	-0.0647
CGGAGGAC	0.0943
CAACGACA	0.307

Sequence	PBM E-score
GCTGCGTA	-0.124
CTTGGCCA	-0.0402
ACTATGGG	-0.169
GCCAGGAC	0.212
CTTATGTA	0.124
CCCTGCCG	-0.254
GGTCCGGA	0.216
CGCTCTAC	-0.0195
TAAAGTGA	0.0769
TAGGCAAA	0.0155
TATGAGAA	0.0684
AACATACC	0.107
TGGGTCAA	-0.0713
CGACATAA	0.286
TCACATAA	-0.0221
ATGACACA	0.287
AGCCAGAC	-0.072
ACAAGTCC	0.363
GGGGCTGA	-0.148
AAGACATT	0.414
ATCGTGCG	0.306
CCATATTA	0.21
ATCACCAA	-0.0626
CCCAACGC	0.0471
AAATATAT	0.306
ATTCGGAG	0.0972

Sequence	PBM E-score
ACATGTTG	0.235
ACAATTGT	0.363
GGAACGAA	0.0279
TAGGGACA	0.484
AAATGTAG	-0.0386
AAACCGCT	-0.0604
CCGGGACC	-0.159
GCGGGGCA	-0.147
GAGATGAA	0.024
ACAAAACC	0.239
CGACAGGC	-0.152
GGGAGCAC	-0.276
AAGCTGGT	-0.026
AAGGACTT	0.347
AATTGTCC	0.488
ATACATAA	0.21
GAACTGAA	-0.00121
GGTTAGAC	0.076
CGTGTACA	0.277
ATTAGCTA	-0.086
AAGGAGAT	-0.164
GATGTCAA	0.0785
ACAAAAGC	0.364
GTCGGACA	0.427
GATTGGAC	0.109
ACCACAGA	0.0742

Sequence	PBM E-score
ACGACAAG	0.0652
CAAATGTG	0.229
AGTCTCCG	0.159
CGAAAGCG	0.0854
ATACAAAA	0.2
CTGAGACA	0.319
GCCGGACC	-0.0867
GACACAAA	0.395
ACACGGAC	0.32
AGCATGCG	-0.0235
ATATGAGA	0.0596
CATGTATA	0.141
TCGACAGA	-0.101
CACAATTA	0.128
CCAAAATC	0.0937
CGTTGTGC	0.114
ATAAGAGC	0.0327
AATAATAA	0.132
AATCAAAA	0.089
CGTCCACA	0.188
AGCCTGTG	-0.221
CCAACGGC	-0.132
AACCGACC	-0.0206
AACAAATA	0.211
GTAGTACA	0.167
CGTCTTAA	0.0585

Sequence	PBM E-score
CCAGGACC	-0.105
AGGACTAT	-0.131
CTGCCCTC	-0.329
CACTACCG	-0.181
CTTGTCCA	0.464
ACGTTCAG	-0.0415
CATTTGTC	0.485
GGGACCAA	-0.0643
CCGCTTCC	-0.183
ACCGGACA	0.306
AGTCTCAA	-0.0719
CAGATGTC	0.347
CGTGGAAA	0.0488
ACCTCGAG	-0.0305
CCTCTCAG	-0.339
ATCCGACA	0.128
TGTCATAA	0.397
ATTTGTCA	0.46
TACAAGGA	0.197
CACATTGA	0.0276
CCGGTACG	-0.262
AGGGACCT	-0.0323
GAAGACAC	0.181
ACATTTAC	0.333
ATCTCCGC	-0.208
CGTTGGAA	-0.0918

Sequence	PBM E-score
AATTAGTC	0.272
CACGCTAG	-0.0343
ATGCTGTC	0.0368
TATCGGGA	0.178
GATCCTTA	-0.107
AATATGTA	0.335
AATGTCGG	0.33
AAATACCA	-0.0306
GGGACACA	0.449
AGAGGACA	0.353
ACATTCAA	0.134
CTCTGTCC	0.34
ACATATGT	0.28
GTGGGAGA	-0.317
GATGGACC	0.0221
ACACATAG	0.0311
AAAAAATG	0.287
CACGCTTA	0.0573
AAATTTGG	0.104
ACGGGCAG	-0.0886
CGGGCAGC	-0.122
AGTATTGG	-0.0788
TACAGAGA	-0.0201
CAAGCGTA	-0.0459
GTCGCGAC	0.349
TAAGACGA	-0.00272

Sequence	PBM E-score
AGGGACAC	0.45
CGGCTCTA	-0.00727
ATCGTATG	0.0884
GTAAGCTA	0.0896
ATTGTCAA	0.12
ACGGTCAT	0.0534
AGAATGTC	0.459
GTCGAGTA	-0.0563
CCTGTCCC	0.282
ATGTCGAG	0.162
ATCACCTA	0.0704
GAGACGAA	-0.0182
ACAAGGAA	0.178
AACACGCC	-0.12
CCATAGAG	0.0389
TACATGTA	0.247
CGTAGACC	-0.151
GAATTGCC	0.0969
CTTCATCA	-0.143
GTCTCAAC	0.136
ACGGACCT	0.0608
GAGACAAC	0.203
AACAAACA	0.133
CGACAACA	0.204
AAGGACAC	0.449
ATGTCCCA	0.485

Sequence	PBM E-score
TCAGGACA	0.461
ATGTACCA	0.316
GCCTAAAC	0.0003
GATGTCTA	0.239
GGGTCCGA	-0.115
ATTCGTCG	0.0922
ATGTGACA	0.305
GACAAACA	0.456
ATGTCTTG	0.35
ACAGTGCC	0.063
GATTGTGC	-0.0365
ATTCGGAA	0.167
ACAAGTCA	0.0996
AGGATGTC	0.398
CCCTAGTA	-0.0771
CATTGTAC	0.0768
GAAAAGTC	0.326
GACAGACC	0.0373
CGGGAGGA	-0.0135
CATGTCTA	0.268
AAGACAGG	0.0873
CTTCGTCC	-0.0108
CGTACTAA	0.093
AAGCCGCA	-0.0983
AGTGTCTC	0.0356
AGGACCAG	-0.141

Sequence	PBM E-score
AACCCGTT	-0.0539
TAGGGGCA	-0.254
GGACATAC	0.48
TGGTCTAA	-0.0904
AGTGTCTA	0.188
GGGGTGCA	-0.0694
ATTAGTCC	0.349
ACAGGACG	0.0345
ATTGTCGA	0.144
AGCGCGTG	-0.133
ACGGGACA	0.384
ATGTTCAA	0.185
ACAAATAG	0.322
GGAGGACC	-0.25
TAAATCCA	0.0101
CGATGTCC	0.436
GTACAATA	0.332
GACATAAA	0.44
